# Laboratory results: PubChem BioAssay
# The source made the active and inactive calls.
# What was measured:
# [1] = E. coli DRC41 culture turbidity changes, primary screen, E. coli filamentation inducer project, strain DRC41, OD650, 48 h (AID 1152);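 note: E. coli MC1000 strain DRC41 lacking acrAB efflux pump and sulA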; settings: E. coli DRC41 (acrAB sulA), higher = more signal, called active from +8 up or from −8 down
# [2] = small-molecule binders of probe aLefty1, primary screen, biochemical, small-molecule microarray, 635/667 nm fluorescence (AID 1153); settings: higher = more signal;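 note: score merges spot fluorescence with signal-to-noise ratio from the scanned slide images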
# [3] = PSAC antagonists in infected red cells, primary screen, cell-based, P. falciparum Indochina, OD700, 1 h (AID 1154); settings: P. falciparum Indochina infected RBC osmotic lysis, higher = more signal, called active from +8 up or from −8 down
# [4] = PSAC antagonists in infected red cells, primary screen, cell-based, P. falciparum Indochina, OD700, 2 h (AID 1155);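 note: lysis reports solute entry through the parasite surface anion channel PSAC; channel blockers reduce lysis of infected cells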; settings: P. falciparum Indochina infected erythrocytes, osmotic lysis OD700; higher = more signal, called active from +8 up or from −8 down
# [5] = osmotic lysis modulators in infected erythrocytes, primary screen, PSAC antagonist project, cell-based, P. falciparum Indochina, OD700, 3 h (AID 1156); settings: higher = more signal, called active from +8 up or from −8 down
# [6] = PSAC antagonists in infected red cells, primary screen, cell-based, P. falciparum Indochina, OD700, 18 h (AID 1157); settings: P. falciparum Indochina infected erythrocytes, osmotic lysis OD700, 18 h; higher = more signal, called active from +8 up or from −8 down
# [7] = modulators of S6 phosphorylation in cells, primary screen, cell-based, A549, cytoblot, luminescence, serum-stimulated (AID 1158); settings: A549 phospho-S6 cytoblot, 5 h, higher = more signal;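 note: serum-stimulated A549 lung adenocarcinoma cells; signal is phosphorylated S6 detected by cytoblot immunostaining with HRP secondary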
# [8] = molecular target: NADPH oxidase 2 (Homo sapiens) (UniProt P04839); assay: NOX2-dependent H2O2 signal modulators, primary screen, NOX inhibitor project, cell-based, HEK293-NOX2, PMA-stimulated, Amplex Red fluorescence (AID 1159); settings: 45 min, higher = more signal, called active from +8 up or from −8 down; note: test concentration not given here
# NADPH oxidase 2 (Homo sapiens), sequence (P04839 whole entry, looked up): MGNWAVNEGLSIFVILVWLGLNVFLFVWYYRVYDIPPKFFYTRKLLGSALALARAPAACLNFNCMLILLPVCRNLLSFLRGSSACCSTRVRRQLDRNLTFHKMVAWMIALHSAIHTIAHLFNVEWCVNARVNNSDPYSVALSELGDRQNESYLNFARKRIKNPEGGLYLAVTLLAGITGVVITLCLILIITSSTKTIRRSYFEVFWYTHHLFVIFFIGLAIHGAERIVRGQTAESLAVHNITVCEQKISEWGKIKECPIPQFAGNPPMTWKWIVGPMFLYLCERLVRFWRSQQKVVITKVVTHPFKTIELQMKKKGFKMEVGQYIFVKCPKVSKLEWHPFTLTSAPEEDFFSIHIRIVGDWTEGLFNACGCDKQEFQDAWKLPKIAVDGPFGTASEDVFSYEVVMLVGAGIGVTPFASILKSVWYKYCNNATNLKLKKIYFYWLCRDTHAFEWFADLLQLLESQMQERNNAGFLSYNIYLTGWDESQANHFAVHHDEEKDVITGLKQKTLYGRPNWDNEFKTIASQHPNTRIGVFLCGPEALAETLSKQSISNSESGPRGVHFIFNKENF
# [9] = molecular target: NADPH oxidase 4 (Homo sapiens) (UniProt Q9NPH5); assay: NOX4-dependent H2O2 signal modulators, primary screen, NOX inhibitor project, cell-based, HEK293-NOX4, tetracycline-induced, Amplex Red fluorescence (AID 1160); settings: 45 min, higher = more signal, called active from +8 up or from −8 down
# NADPH oxidase 4 (Homo sapiens), sequence (Q9NPH5 whole entry, looked up): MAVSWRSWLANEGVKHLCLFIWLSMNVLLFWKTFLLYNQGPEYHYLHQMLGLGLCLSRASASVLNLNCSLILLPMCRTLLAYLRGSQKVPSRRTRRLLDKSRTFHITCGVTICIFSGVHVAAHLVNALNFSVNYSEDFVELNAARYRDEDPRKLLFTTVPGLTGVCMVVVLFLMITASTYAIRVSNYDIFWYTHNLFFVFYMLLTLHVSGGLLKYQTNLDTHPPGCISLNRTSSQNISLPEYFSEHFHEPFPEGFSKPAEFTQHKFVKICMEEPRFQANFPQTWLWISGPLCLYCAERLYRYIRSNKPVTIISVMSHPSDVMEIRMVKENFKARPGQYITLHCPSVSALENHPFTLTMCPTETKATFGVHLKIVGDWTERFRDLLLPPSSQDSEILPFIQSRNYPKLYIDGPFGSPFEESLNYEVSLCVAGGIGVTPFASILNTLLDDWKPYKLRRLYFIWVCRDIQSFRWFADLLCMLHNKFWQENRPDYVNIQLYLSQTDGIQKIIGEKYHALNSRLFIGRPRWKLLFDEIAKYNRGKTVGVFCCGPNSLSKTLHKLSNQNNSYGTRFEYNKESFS
# [10] = molecular target: NADPH oxidase 5 (Homo sapiens) (UniProt Q96PH1); assay: NOX5-dependent H2O2 signal modulators, primary screen, NOX inhibitor project, cell-based, HEK293-NOX5, Amplex Red fluorescence (AID 1161); settings: HEK293-NOX5, ionomycin, 45 min, higher = more signal
# NADPH oxidase 5 (Homo sapiens), sequence (Q96PH1 whole entry, looked up): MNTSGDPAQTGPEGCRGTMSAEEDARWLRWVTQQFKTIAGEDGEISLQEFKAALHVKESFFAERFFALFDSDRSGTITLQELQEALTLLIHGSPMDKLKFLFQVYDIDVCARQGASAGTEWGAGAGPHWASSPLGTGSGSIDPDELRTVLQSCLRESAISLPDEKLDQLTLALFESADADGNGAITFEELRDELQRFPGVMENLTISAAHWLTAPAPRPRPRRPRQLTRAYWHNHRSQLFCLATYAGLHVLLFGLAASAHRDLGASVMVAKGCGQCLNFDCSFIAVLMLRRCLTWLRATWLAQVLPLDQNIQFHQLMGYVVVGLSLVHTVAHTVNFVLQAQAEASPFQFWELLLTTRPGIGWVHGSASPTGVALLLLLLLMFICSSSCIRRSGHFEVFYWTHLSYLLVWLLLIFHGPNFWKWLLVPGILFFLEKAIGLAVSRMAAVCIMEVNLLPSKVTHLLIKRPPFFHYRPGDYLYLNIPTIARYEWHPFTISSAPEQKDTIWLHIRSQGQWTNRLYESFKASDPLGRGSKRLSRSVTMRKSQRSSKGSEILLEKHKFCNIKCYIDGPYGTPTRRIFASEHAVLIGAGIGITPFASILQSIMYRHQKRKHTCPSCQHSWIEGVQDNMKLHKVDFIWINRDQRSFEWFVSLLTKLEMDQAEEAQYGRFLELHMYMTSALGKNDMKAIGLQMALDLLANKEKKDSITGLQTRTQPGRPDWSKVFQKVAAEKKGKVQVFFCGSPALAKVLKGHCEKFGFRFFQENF
# [11] = A549 cell viability effects, profiling panel, calcein-AM fluorescence, 48 h, basal (AID 1162); settings: higher = more signal; note: test concentration not given here
# [12] = adipocyte viability effects, profiling panel, cell-based, 3T3-L1 adipocytes, calcein-AM fluorescence, 48 h, basal (AID 1163); settings: 3T3-L1 adipocytes viability, higher = more signal; note: test concentration not given here
# [13] = HepG2 cell viability effects, profiling panel, calcein-AM fluorescence, 48 h, basal (AID 1164); settings: higher = more signal; note: test concentration not given here
# [14] = MM1S cell viability effects, profiling panel, calcein-AM fluorescence, 48 h, basal (AID 1165); settings: higher = more signal;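 note: viability of MM1S multiple myeloma cells under basal unstimulated conditions; test concentration not given here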
# [15] = basal RPMI8226 viability, no added stimulus, profiling panel, cell-based, calcein-AM fluorescence, 48 h, PK04 Diversity Set (AID 1166); settings: RPMI8226 myeloma viability, higher = more signal;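 note: cells grown under basal conditions without added stimulus; test concentration not given here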
# [16] = basal HepG2 mitochondrial membrane potential changes, profiling panel, cell-based, JC-1 fluorescence, 24 h, 100 nL compound (AID 1167); settings: higher = more signal; note: test concentration not given here
# [17] = basal 3T3-L1 adipocyte mitochondrial potential changes, profiling panel, cell-based, JC-1 fluorescence, 3T3-L1 adipocytes, 24 h, 100 nL compound (AID 1168); settings: JC-1 mitochondrial fluorescence, higher = more signal, called active from +8 up or from −8 down; note: test concentration not given here
# [18] = basal RPMI8226 mitochondrial membrane potential changes, profiling panel, cell-based, JC-1 fluorescence, 24 h, 100 nL compound (AID 1169); settings: RPMI8226 myeloma, JC-1 mitochondrial potential fluorescence, higher = more signal; note: test concentration not given here
# [19] = basal MM1S mitochondrial membrane potential changes, profiling panel, cell-based, JC-1 fluorescence, 24 h, 100 nL compound (AID 1170); settings: higher = more signal; note: test concentration not given here
# [20] = A549 lung cancer cell viability effects, profiling panel, resazurin fluorescence, 24 h, PK04 Diversity Set (AID 1171); settings: higher = more signal, called active from +8 up or from −8 down; note: test concentration not given here
Compound,z-score [1],composite z-score [2],z-score [3],z-score [4],z-score [5],z-score [6],z-score [7],z-score [8],z-score [9],z-score [10],z-score [11],z-score [12],z-score [13],z-score [14],z-score [15],z-score [16],z-score [17],z-score [18],z-score [19],z-score [20]
CCCCCCc1nc(-c2ccc(OC)nc2)c(C)c2c1[Si](C(C)C)(C(C)C)OC2,0.579 (inactive),-0.115,1.74 (inactive),-0.0075 (inactive),0.974 (inactive),-0.349 (inactive),1.34,-1.98 (inactive),-0.117 (inactive),-2.71,-0.405,1.26,0.002,-2.26,-2.79,0.103,0.251 (inactive),-0.641,0.498,0.863 (inactive)
CC(=O)NCCCC[C@@H]1NC(=O)[C@H]2C[C@@H](C(=O)NCCCCCN)[C@@H](c3ccc(O)cc3)N2C1=O,-0.556 (inactive),0.302,0.537 (inactive),0.33 (inactive),0.0814 (inactive),0.302 (inactive),-0.413,0.178 (inactive),-1.24 (inactive),1.01,-0.754,0.311,-0.926,-0.0917,-0.556,-0.659,-0.34 (inactive),0.135,0.353,-0.0632 (inactive)
C=CCOC(=O)[C@H]1[C@@H]2C(=O)O[C@@H](c3ccccc3)[C@@H](c3ccccc3)N2[C@@H](c2ccc(OCCOC(=O)[C@H]3C[C@H]4C(=O)NCC(=O)N4[C@H]3c3ccc(O)cc3)cc2)[C@]12C(=O)Nc1ccccc12,0.141 (inactive),1.09,2.42 (inactive),1.3 (inactive),2.3 (inactive),0.987 (inactive),-0.295,2.06 (inactive),-0.365 (inactive),0.00131,-0.759,0.645,-1.05,0.117,-0.259,-1.42,0.962 (inactive),-0.356,-0.821,0.729 (inactive)
C[N+](C)(C)CCCC[C@@H]1NC(=O)[C@H]2C[C@@H](C(=O)O)[C@@H](c3ccc(O)cc3)N2C1=O,1.03 (inactive),0.0437,3.34 (inactive),1.17 (inactive),-2.47 (inactive),0.302 (inactive),1.2,-1.77 (inactive),-1.23 (inactive),-0.411,0.434,0.291,0.0336,-3.12,0.442,1.93,-0.301 (inactive),-0.2,-1.26,0.554 (inactive)
CC(C)[Si]1(C(C)C)OCc2cc(-c3ccc(-c4ccc(Cl)c(Cl)c4)o3)nc(-c3ccc(Oc4ccccc4)cc3)c21,-1.08 (inactive),-0.21,1.88 (inactive),0.352 (inactive),0.0032 (inactive),0.533 (inactive),-0.203,-4.58 (inactive),0.169 (inactive),-1.54,-0.222,-1.06,-0.879,0.0719,-0.605,0.213,-0.966 (inactive),0.17,0.0397,-0.232 (inactive)
O=C1NC(=O)C2C1C=CC(C(O)C(O)CO)N2Nc1ccccn1 (stereo not given),-0.0393 (inactive),0.586,0.0087 (inactive),0.0339 (inactive),-0.489 (inactive),-0.145 (inactive),1.14,-0.193 (inactive),-0.921 (inactive),-0.339,0.159,-0.28,2.19,0.434,0.476,0.361,0.117 (inactive),-0.627,0.123,-1.65 (inactive)
COC(=O)[C@@]1(Cc2ccc(F)cc2)[C@H]2c3cc(C(=O)N4CCCC4)n(C[C@H](O)CO)c3C[C@H]2CN1C(=O)c1ccccc1,-1.62 (inactive),0.873,1.41 (inactive),0.542 (inactive),0.396 (inactive),0.668 (inactive),-0.0929,0.709 (inactive),-0.364 (inactive),-2.49,-1.21,0.24,-0.674,-0.26,-1.07,-0.438,-1.11 (inactive),-0.663,-0.371,0.467 (inactive)
COCCCNC(=O)[C@@]1(c2ccc([N+](=O)[O-])cc2)CC(=O)N(C2CCCCC2)[C@@H]1c1ccc(CO)cc1I,0.725 (inactive),-0.208,12.6 (active),1.35 (inactive),3.44 (inactive),1.11 (inactive),0.107,1.78 (inactive),0.381 (inactive),2.07,1.22,0.944,0.857,-1.41,-0.0154,2.88,0.802 (inactive),0.496,0.106,1.38 (inactive)
C=CCNC(=O)[C@H]1[C@@H]2C(=O)O[C@@H](c3ccccc3)[C@@H](c3ccccc3)N2[C@@H](c2ccc(O)cc2)[C@]12C(=O)Nc1ccc(C#CCC(C(=O)OC)C(=O)OC)cc12,0.824 (inactive),-0.188,8.47 (active),1.51 (inactive),0.416 (inactive),0.432 (inactive),0.0591,1.82 (inactive),0.194 (inactive),1.93,0.33,-0.0589,0.102,-2.95,-4.12,-0.922,-0.363 (inactive),-0.891,0.111,0.0955 (inactive)
